Laboratory results taken from PubChem BioAssay (NCI).
Values joined by “and” are separate entries in the source; they are usually repeats but may differ in a detail not shown here. Identical values can stand only once. Compounds without any hit were thinned out: in the full panel of roughly 83,000, 20% have a hit.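 Cell lines were cultured in 96-well plates, exposed to a single compound concentration, and assessed for percent growth 48 hours later.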 Where a structure was tested more than once in an assay, its records may differ in their call. Active and inactive are the calls of the source. Rule for the calls: active = growth percent below 10; inactive = the rest.

System: A498 renal
Assay: NCI-60 one-dose screen, 48 h (100 = growth as untreated, 0 = no growth, -100 = all killed)
Conditions: 10 µM unless noted

SMILES	growth
O=C(N/N=C/c1ccccc1)N/N=C/c1ccccc1	61.3% (inactive)
COc1ccc(-c2cn[nH]c2-c2cc(OC)c(OC)c(OC)c2)cc1N	-1.49% (active)
C1CCCCNCCC1	113% (inactive)
COc1ccccc1C(C)=O	92% (inactive) and 108% (inactive)
NS(=O)(=O)c1cc2c(cc1Cl)NC(C(Cl)Cl)NS2(=O)=O (stereo not given)	97.6% (inactive) and 96.2% (inactive)
O=C(Oc1cccc(OC(=O)c2ccccc2)c1)c1ccccc1	99.2% (inactive) and 91.2% (inactive)
CC1(c2ccc3ccccc3c2)CCC(=O)O1 (stereo not given)	113% (inactive)
CC1=C(/C=C/C(C)=C/C=C/C(C)=C/C=N/NC(=S)NC(=S)N/N=C/C=C(C)/C=C/C=C(C)/C=C/C2=C(C)CCCC2(C)C)C(C)(C)CCC1	23.6% (inactive) and -47.4% (active)
CCCCOc1cc(C(=O)NCCN(CC)CC)c2ccccc2n1	81.1% (inactive) and 95.4% (inactive)
COc1cc2c(c(OC)c1OC)-c1ccc(OC)c(=O)cc1[C@@H](NC(C)=O)CC2	-0.067% (active) and 15.5% (inactive)
CN1CCN(c2ccc3nc(-c4c(N)c5c(F)cccc5[nH]c4=O)[nH]c3c2)CC1	29% (inactive) and 14.6% (inactive)

System: CCRF-CEM leukemia
Assay: as above
Conditions: 10 µM unless noted

SMILES	growth
O=[N+]([O-])c1ccccc1/C=N\Nc1ccccc1	65.1% (inactive) and 50.8% (inactive)
CCN(CC)CCNc1cc(-c2cccc(OC(F)(F)F)c2)nc2ccc(N3CCCC3)cc12	-30.4% (active) and -4.6% (active) and 2.25% (active)
CC(=O)Nc1cc(S(=O)(=O)O)cc2cc(S(=O)(=O)O)c(N=Nc3ccccc3)c(O)c12	97.5% (inactive) and 90.8% (inactive)
CC(C)CNC(=O)c1ccccc1C(=O)NC1(C(=O)NCC(C)C)CCCC1	88.4% (inactive) and 104% (inactive)
COc1cc2nc(N3CCN(C(=O)C4COc5ccccc5O4)CC3)nc(N)c2cc1OC (stereo not given)	74.9% (inactive) and 89.6% (inactive) and 97.8% (inactive)
O=C(Cc1cccc2ccccc12)N/N=C/c1ccc2c(c1)CCC2	65.2% (inactive)
CC1=C(/C=C/C(C)=C/C=C/C(C)=C/C(=O)O)C(C)(C)CCC1	78.5% (inactive) and 92.8% (inactive) and 103% (inactive)
O=C(Nc1ccc(Br)cc1)c1cc(Br)ccc1O	23.4% (inactive) and 3.66% (active)
Cc1cc(-c2ccc(NS(=O)(=O)c3ccccc3)c(C)c2)ccc1NS(=O)(=O)c1ccccc1	80.5% (inactive) and 86.6% (inactive)
O=C(CCl)c1ccc2c(c1)Nc1ccccc1S2	53.7% (inactive) and 50.5% (inactive)
CC1CCCc2sc3nc(NNC(=O)c4cnccn4)n(-c4ccccc4)c(=O)c3c21 (stereo not given)	3.85% (active) and 0.781% (active)
Cc1cc(O)c(C(C)C)cc1N	105% (inactive) and 88.4% (inactive)
COc1ccc2cc3[n+](cc2c1OC)CCc1cc2c(cc1-3)OCO2	70.8% (inactive) and 67% (inactive)
COc1c(/C(C)=N/N=c2sc(C(C)=O)nn2-c2ccc(Cl)cc2)c(Oc2ccccc2)c(OC)c2occc12	106% (inactive)
OC(COc1cccc2ccccc12)CN1CCN(c2ccc(Cl)cc2)CC1 (stereo not given)	83.3% (inactive)
CNc1ccc2nc3ccc(=[N+](C)C)cc-3sc2c1	9.67% (active) and 11.8% (inactive)
CC1=NN(c2ccccc2)C(=O)C1C(=O)c1ccccc1 (stereo not given)	88.4% (inactive)
OCCN1CCN(CCO)CC1	99.5% (inactive) and 88.4% (inactive) and 98% (inactive)
CC1=CCC2CC1C2(C)C (stereo not given)	121% (inactive) and 114% (inactive)
COc1cc(/C=N/Nc2nc3c([nH]2)c(=O)n(C)c(=O)n3C)ccc1O	89.2% (inactive) and 104% (inactive)

SMILES	growth
S=C(S)N1CCCC1	65.5% (inactive) and 70.7% (inactive)
CC(=O)Oc1cc(C(=O)O)cc(OC(C)=O)c1OC(C)=O	101% (inactive) and 104% (inactive)
CCN(CC)C(=O)c1cccnc1	97.4% (inactive)
O=C(Nc1cccc(Cl)c1)c1cc2ccccc2cc1O	38.2% (inactive) and 53.2% (inactive)
Cn1c(SSc2ccc(-c3cccnc3)n2C)ccc1-c1cccnc1	45.2% (inactive) and 68.6% (inactive)
CN1CCN(CCC=C2c3ccccc3Sc3ccc(S(=O)(=O)N(C)C)cc32)CC1	54.2% (inactive) and 31.6% (inactive)
Oc1c(Cl)cc(Cl)cc1Sc1cc(Cl)cc(Cl)c1O	23.1% (inactive) and 9.78% (active) and 61.2% (inactive)
Cn1c(=O)n(-c2ccc(C(C)(C)C#N)cc2)c2c3cc(-c4cnc5ccccc5c4)ccc3ncc21	10.1% (inactive)
O=C(N/N=C/c1ccccc1)N/N=C/c1ccccc1	98.6% (inactive) and 102% (inactive)
COc1ccc(-c2cn[nH]c2-c2cc(OC)c(OC)c(OC)c2)cc1N	22.1% (inactive) and 21.2% (inactive)
C1CCCCNCCC1	104% (inactive)
COc1ccccc1C(C)=O	102% (inactive)
NS(=O)(=O)c1cc2c(cc1Cl)NC(C(Cl)Cl)NS2(=O)=O (stereo not given)	89.2% (inactive) and 92.5% (inactive)
O=C(Oc1cccc(OC(=O)c2ccccc2)c1)c1ccccc1	80.4% (inactive) and 107% (inactive)
CC1(c2ccc3ccccc3c2)CCC(=O)O1 (stereo not given)	105% (inactive)
CC1=C(/C=C/C(C)=C/C=C/C(C)=C/C=N/NC(=S)NC(=S)N/N=C/C=C(C)/C=C/C=C(C)/C=C/C2=C(C)CCCC2(C)C)C(C)(C)CCC1	-16.5% (active) and -23.4% (active)
CCCCOc1cc(C(=O)NCCN(CC)CC)c2ccccc2n1	89.4% (inactive)
COc1cc2c(c(OC)c1OC)-c1ccc(OC)c(=O)cc1[C@@H](NC(C)=O)CC2	8.93% (active) and 21.5% (inactive) and 3.02% (active)
CN1CCN(c2ccc3nc(-c4c(N)c5c(F)cccc5[nH]c4=O)[nH]c3c2)CC1	6.23% (active) and 10.7% (inactive)
